# According to PubChem BioAssay (NCATS):
# Inconclusive results are not listed. Active and inactive are the calls of the source. Calls follow the shape of the dose curve; as a rule, active = well fitted inhibition curve with a large enough effect; inconclusive = small, poorly fitted or top-dose-only effect; inactive = flat fitted curve, though single readings scatter.
# System: CRL-7250
# Assay: qHTS assay to identify novel small-molecules to repurpose for Merkel cell carcinoma treatment (AID 1296009); also: nearly all actives have a fitted effect of over 60% in size
# Settings: MCC and control cell lines, CellTiter-Glo viability, 72 h; series mostly up to 92 µM; activity change, negative = cytotoxicity: at the top concentration
# In short: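 Cell viability, measured as CellTiter-Glo luminescence, was normalized between DMSO and no-cell wells. The cells had been exposed to 8- or 11-point compound dilutions for 72 hr at 37 degree celsius.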
row,SMILES,outcome
1,CC(C)C(CO)Nc1nc(Nc2ccc(C(=O)O)c(Cl)c2)c2ncn(C(C)C)c2n1 (configuration not stated),inactive
2,COC(=O)[C@@H](O)[C@H]1[C@@]2(C)CC3(O)[C@@H](C(=O)[C@H]2O)[C@]24O[C@]25CC(=O)O[C@@H](c2ccoc2)[C@]5(C)CCC4[C@]13C (some centres not stated),inactive [at 17.4 µM]
3,C[C@@H](NC(=O)C(=O)c1c[nH]c2ccc([N+](=O)[O-])cc12)c1ccccc1,inactive
4,C[C@@H]1CC[C@]2(C)C(C[C@@H](O)[C@H](O)[C@]23CO3)[C@@]1(C)CCc1ccoc1 (some centres not stated),inactive
5,c1ccc(C(OC2CCN(CCCc3nn[nH]n3)CC2)c2ccccc2)cc1,inactive
6,Cc1ccc(-c2c(-c3nn(C)c4ncnc(N5CCC(N6CCCCC6)C5)c34)cnn2C)cc1 (configuration not stated),inactive
7,Nc1nc2c(s1)CCN(Cc1ccc(Cl)cc1)CC2,inactive
8,COc1cc(C[C@H]2COC(=O)[C@@H]2Cc2ccc(O)c(OC)c2)ccc1O,inactive
9,CC(C)=C1CC2[C@](C)(CC[C@@H](OC(=O)C3(C)OC3C)[C@@]2(C)O)CC1=O (some centres not stated),inactive
10,COc1cc(C(C)=O)c(OC)c2c1OC(C)(C)C=C2,inactive
11,CC(C)CCC[C@@H](C)[C@H]1CC[C@H]2[C@@H]3CC=C4C[C@@H](OC(=O)NCCN(C)C)CC[C@]4(C)[C@H]3CC[C@]12C,inactive
12,CCNC(=O)[C@@H]1CCCN1C(=O)[C@H](CCCN=C(N)N)NC(=O)[C@H](CC(C)C)NC(=O)[C@@H](C)NC(=O)[C@H](Cc1ccc(O)cc1)NC(=O)[C@H](CO)NC(=O)[C@H](Cc1c[nH]c2ccccc12)NC(=O)[C@H](Cc1cnc[nH]1)NC(=O)[C@@H]1CCC(=O)N1,inactive [at 17.4 µM]
13,C=C1CC[C@@H]2[C@@](C)(CO[C@@H]3O[C@H](CO)[C@@H](O)[C@H](O)[C@H]3O)[C@H](O)CC[C@@]2(C)[C@@H]1CC/C(C)=C/CO[C@@H]1O[C@H](CO)[C@@H](O)[C@H](O)[C@H]1O,inactive [at 17.4 µM]
14,CC(C)C1NC(=O)C2CCCN2C1=O (configuration not stated),inactive
15,C=C1CC[C@H]2[C@@H](/C=C(\C)C(=O)[C@@]3(OC(C)=O)C[C@H](C)[C@H](OC(C)=O)[C@@H]3[C@H]1OC(C)=O)C2(C)C,inactive [at 17.4 µM]
16,N#CC1C(=O)N=C(c2cc(Cl)ccc2O)C=C1c1cc(OCc2ccccc2)cc(OCc2ccccc2)c1 (configuration not stated),inactive
17,COc1cc(CC(COC2OC(CO)C(O)C(O)C2O)c2cc(/C=C/CO)cc(OC)c2O)ccc1O (configuration not stated),inactive [at 17.4 µM]
18,O=C(/C=C/c1ccc(O)cc1)OC[C@H]1O[C@@H](OC(=O)/C=C/c2ccccc2)[C@H](O)[C@@H](O)[C@@H]1O,inactive [at 17.4 µM]
19,CCc1cc(CC[C@]2(C3CCCC3)CC(O)=C(Cc3nc4nc(C)cc(C)n4n3)C(=O)O2)cc(CC)n1,inactive
20,OC1COC(OCC2OC(OCCc3ccccc3)C(O)C(O)C2O)C(O)C1O (configuration not stated),inactive [at 17.4 µM]
21,C=CC1(C)CC2=CCC3C(C)(C(=O)O)CCCC3(C)C2CC1OC(C)=O (configuration not stated),inactive
22,Cc1cc(C(=O)N2Cc3cnn(C)c3Nc3ccccc32)ccc1CNC(=O)N1CCN(Cc2cc(O)cc(O)c2)CC1,inactive
23,COc1ccc(CN2C(=O)C(=O)c3cc(S(=O)(=O)N4CCC[C@H]4COc4cccnc4)ccc32)cc1,inactive
24,CCOc1ncc(S(=O)(=O)N2CCN(CC)CC2)cc1-c1nc2c(CC)n(CCOC)nc2c(=O)[nH]1,inactive
25,O=C(OC(C(F)(F)F)C(F)(F)F)N1CCN(Cc2cccc(Oc3ccccc3)c2)CC1,inactive
26,C=CC1(C)C=C2C(=O)CC3C(C)(C)CCCC3(C(=O)O)C2(O)CC1 (configuration not stated),inactive
27,CC(=O)OC(C)(C)/C=C/C(=O)[C@](C)(O)C1[C@H](O)C[C@@]2(C)[C@@H]3CC=C4[C@@H](C[C@H](O[C@@H]5O[C@H](CO)[C@@H](O)[C@H](O)[C@H]5O)C(=O)C4(C)C)[C@]3(C)C(=O)C[C@]12C (some centres not stated),inactive [at 17.4 µM]
